Test results taken from PubChem BioAssay AID1347383 (Zoeller Lab, School of Medicine, Boston University, 2020).
Active and inactive are the calls of the source.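 The calls were made as follows: active = cell survival after UV exposure 2 SD above solvent-only control wells at 10 µM, confirmed on one or two repeats; inactive = the rest.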

Experiment: protection of CHO cells from pyrene-fatty acid UV killing, primary screen, phospholipid biosynthesis inhibitor project, ZR-82 cells, Analyticon library, screen 2 (AID 1347383);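 also: survival reflects blocked phospholipid synthesis cutting uptake of the phototoxic fatty acid; compound and fatty acid exposure 3 h then viability read next day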
Settings: ZR-82 CHO cells, CellTiter Blue, at 10 µM; peroxisome-deficient CHO-K1 variant, with DGAT-1, DGAT-2 and ACAT inhibitors unless noted

Row | SMILES | outcome
1 | C=C[C@H]1CN2CC[C@H]1C[C@@H]2[C@@H](O)c1ccnc2ccccc12 | inactive
2 | C=CC(C)(C)c1cc2c(O)c3c(c(C(C)(C)C=C)c2oc1=O)OC(C)(C)C=C3 | inactive
3 | COc1ccc(C23CCC(=O)C=C2N(C)CC3)cc1OC (configuration not stated) | inactive
4 | CC(C)(C)C1(O)C[C@@H]2OC(=O)C[C@@]23C(=O)O[C@@H]2OC(=O)[C@@H](O)[C@]213 (some centres not stated) | inactive
5 | OCC(O)Cc1ccc2c(c1)OCO2 (configuration not stated) | inactive [setting not given]
6 | C=C(C)[C@H]1CCC(C)=C[C@@H]1c1c(O)cc(CCCCC)cc1O | inactive
7 | C/C=C1/CN2C3CC1C(CO)C2Cc1c3[nH]c2ccccc12 (configuration not stated) | inactive
8 | C=C1C(=O)CC2OC2(C)CC2OC(=O)C(=C)C2C(O)C1OC(=O)/C(C)=C\C (configuration not stated) | inactive
9 | CO[C@H]1[C@H](O)[C@H](O[C@H]2CC[C@]3(C)C4CC[C@]5(C)[C@H](C6=CC(=O)OC6)CC[C@]5(O)C4CC[C@@H]3C2)O[C@@H](C)[C@@H]1O (some centres not stated) | inactive
10 | CC(=O)NCCc1c[nH]c2ccccc12 | inactive [setting not given]
11 | C[C@@]1(CO)[C@H](O)CC[C@@]2(C)[C@H]1CC[C@H]1C[C@@H]3C[C@@]12CC[C@]3(O)CO | inactive [setting not given]
12 | C=CC1C[N+]2([O-])CCC1CC2C(O)c1ccnc2ccc(OC)cc12 (configuration not stated) | inactive
13 | CO[C@@H]1[C@H](O)[C@@H](O[C@@H]2C[C@H]3CC[C@@H]4C(CC[C@]5(C)[C@@H](C6=CC(=O)OC6)CC[C@]45O)[C@@]3(C)[C@H](O)C2)O[C@H](C)[C@@H]1O (some centres not stated) | inactive
14 | C[C@]12CC[C@H](O)CC1=CC[C@@H]1C2CC[C@]2(C)[C@@H](C3=CC(=O)OC3)CC[C@]12O (some centres not stated) | inactive
15 | CO[C@H]1C[C@H](O[C@H]2CC[C@]3(CO)[C@H]4CC[C@]5(C)[C@@H](C6=CC(=O)OC6)CC[C@]5(O)[C@@H]4CC[C@]3(O)C2)O[C@H](C)[C@H]1O | inactive
16 | COc1ccc(CC2C(=O)OCC2Cc2ccc3c(c2)OCO3)cc1OC (configuration not stated) | inactive
17 | CN1C(=O)c2ccccc2NC(=O)[C@]12O[C@@H]2c1ccccc1 | inactive
18 | C[C@@]1(C(=O)O)CC[C@]2(C)CC[C@]3(C)C4=CC(=O)c5cc(O)c(O)cc5[C@]4(C)CC[C@@]3(C)[C@@H]2C1 | inactive
19 | CC(C)C(=O)O[C@H]1[C@@H]2[C@H](C)C(=O)O[C@@H]2C[C@@H](C)[C@@H]2C=CC(=O)[C@]21C | inactive
20 | CO[C@@H]1[C@@H](O)[C@H](C)O[C@@H](O[C@H]2CC[C@]3(C)C4CC[C@]5(C)[C@H](C6=CC(=O)OC6)CC[C@]5(O)C4CC[C@@H]3C2)[C@H]1OC(C)=O (some centres not stated) | inactive
21 | CCC1CN2CCC3(C(=O)Nc4cccc(O)c43)C2CC1/C(=C/OC)C(=O)OC (configuration not stated) | inactive
22 | COc1cc(C2c3cc4c(cc3C(O)C3COC(=O)C23)OCO4)cc(OC)c1O (configuration not stated) | inactive
23 | C[C@@H]1CCC2[C@@H](C)C(=O)OC3O[C@]4(C)CCC1[C@]32OO4 (some centres not stated) | inactive
24 | C[C@H]1O[C@@H](O[C@H]2CC[C@]3(C=O)C4CC[C@]5(C)[C@@H](C6=CC(=O)OC6)CC[C@]5(O)[C@@H]4CC[C@]3(O)C2)C[C@@H](O)[C@@H]1O (some centres not stated) | inactive
25 | CCCCCCCCCCCCCCCc1cccc(O)c1O | inactive
26 | O=C1N[C@@H](Cc2ccccc2)CN2CCCC[C@@H]12 | inactive
27 | CC[C@H]1CN2CC[C@H]1C[C@H]2[C@H](O)c1ccnc2ccc(OC)cc12 | inactive
